17 compounds from PubChem BioAssay (NCATS) can be followed below.

Experiment [1] addresses Guanine nucleotide-binding protein G(i) subunit alpha-1 (Homo sapiens) (UniProt P63096). As to the kind of experiment: qHTS Assay for Inhibitors of RGS12 GoLoco Motif Activity (Green Fluorophore) (AID 879).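 Further: 0% = labeled peptide with Gαi1 and full inhibition = labeled peptide alone without protein; negative values mean loss of peptide binding seen as reduced polarization.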 Put shortly:
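Fluorescence polarization assay: 50 nM Gαi1 with 10 nM FITC-labeled RGS12 GoLoco peptide in 10 mM Tris pH 7.5, 150 mM NaCl, 0.1 mM GDP, 0.05% NP40, 10 min at room temperature with compound.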
On the technique in general: Quantitative high-throughput screening tests each substance at several concentrations.

A short description of experiment [2]: qHTS Assay for Identification of Small Molecule Agonists for Thrombopoietin (TPO) Signaling Pathway (AID 917). Further: on the % scale 0 is the no-effect control and ±100 the full control effect. A digest of the protocol: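 Murine Ba/F3 cells stably expressing human TPO receptor and a Glycoprotein IIb promoter–luciferase reporter were IL-3-starved overnight, then treated with compounds plus TPO (26 pM final, its EC50) for 24 hrs at 37 C; luminescence was read.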

Experiment [3] concerns the target Pyruvate kinase (Leishmania mexicana) (UniProt Q27686). As to the kind of experiment: qHTS Validation Assay for Inhibitors of Leishmania Mexicana Pyruvate Kinase (AID 945).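 Further: 0% = DMSO only neutral control wells.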 Put shortly: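 The enzyme is a highly purified E451W mutant of LmPYK used at 0.2 nM. It converts 0.5 mM PEP and 0.1 mM ADP over 1 h at room temperature; product ATP is quantified by luciferase luminescence relative to DMSO controls.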

Experiment [4] deals with Pyruvate kinase PKM (Homo sapiens) (UniProt P14618). Briefly: qHTS Assay for Activators of Human Muscle Pyruvate Kinase (AID 954; active means well fitted curve in the direction sought with a large enough effect, not every such curve was filed as active;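 further: 0% = uninhibited enzyme and -100% = no enzyme or full thiadiazolimine inhibition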). A digest of the protocol:
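Purified human PKM2 (0.1 nM) with 0.5 mM PEP (Km) and 0.1 mM ADP in 50 mM imidazole pH 7.2, KCl, MgCl2, 1 h at room temperature; ATP formed read by coupled luciferase luminescence. Normalized to no-enzyme/110 uM thiadiazolimine inhibition; 0.3 nM enzyme column for activation.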

Experiment [5] concerns the target Alpha-galactosidase (Coffea arabica) (UniProt Q42656). As to the kind of experiment: Counterscreen for Glucocerebrosidase Inhibitors: qHTS Assay for Coffee Bean alpha-Galactosidase at pH 4.5 (AID 957).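 Further: series mostly up to about 77 µM; plate controls were enzyme alone for no effect and no enzyme for full effect.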 A digest of the protocol: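 AC50 values derive from Hill-equation modeling of concentration-response data, normalized to no-enzyme and full-activity controls. The pH 4.5 citrate assay used 2 nM coffee bean enzyme and 80 uM fluorogenic substrate for 20 min.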
(The purpose of a counterscreen is to sort out artefacts and off-target activity.)

Experiment [6] deals with Alpha-galactosidase A (Homo sapiens) (UniProt P06280). As to the kind of experiment: Counterscreen for Glucocerebrosidase Inhibitors: qHTS Assay for Human alpha-Galactosidase at pH 4.5 (AID 992). Further: 0% is about no effect. Put shortly: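 Human enzyme (2 nM) with 80 uM 4-methylumbelliferyl alpha-D-galactopyranoside in 50 mM citric acid, 0.005% Tween-20, pH 4.5, 20 min at room temperature. Compounds 0.7 nM–77 uM; fluorescence Ex 365/Em 440 after pH 10 stop; AC50 from Hill fits.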

Experiment [7] has as its target alpha-glucosidase (Oryza sativa, rice) (UniProt Q653V4). As to the kind of experiment: Counterscreen for Glucocerebrosidase Inhibitors: qHTS Assay for Rice alpha-Glucosidase at pH 5.0 (AID 997).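 Further: 0% = full activity with enzyme and -100% = basal without enzyme.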 A digest of the protocol:
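Rice alpha-glucosidase (4 nM final) with 400 uM 4-methylumbelliferyl-alpha-D-glucopyranoside in citrate buffer pH 5.0, 20 min at room temperature, stopped at pH 10; fluorescence 365/440 nm, compounds 0.7 nM–77 uM, AC50 from Hill fits.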

Experiment [8] addresses Alpha-galactosidase (Coffea arabica) (UniProt Q42656). As to the kind of experiment: Counterscreen for Glucocerebrosidase Inhibitors: qHTS Assay for Coffee Bean alpha-Galactosidase at pH 5.9 (AID 998).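 Further: plate controls were uninhibited enzyme for no effect and no-enzyme basal signal for full effect.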 Put shortly: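 Green coffee bean enzyme (2 nM final) was incubated with compounds (0.7 nM–77 uM) and 4-methylumbelliferyl alpha-D-galactopyranoside (80 uM) in citrate buffer pH 5.9, 20 min at room temperature. High-pH stop; fluorescence 365/440 nm; AC50 from Hill fits.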

The target of experiment [9] is ATP-dependent 6-phosphofructokinase (Trypanosoma brucei brucei) (UniProt O15648). As to the kind of experiment: qHTS Assay to Find Inhibitors of T. brucei phosphofructokinase: hit validation (AID 492961).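 Further: luminescence reports ADP formed as PFK phosphorylates fructose-6-phosphate with ATP; series mostly up to about 51 µM; on the % scale 0 is the no-effect control and ±100 the full control effect.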 A digest of the protocol: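 Percent activity derived from corrected luminescence, normalized between 0x and 1x enzyme controls, then fitted to concentration-response curves. Conditions: 1.25 nM PFK, 0.1 mM ATP, 0.5 mM F6P, 45 min RT.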

The target of experiment [10] is Cytochrome P450 2C9 (Homo sapiens) (UniProt P11712). As to the kind of experiment: qHTS Assay for Inhibitors and Substrates of Cytochrome P450 2C9 (AID 883). Further: nearly all actives have a fitted effect of over 60% in size. Further: potency means the concentration at half of the fitted maximal effect. Put shortly:
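A luminogenic readout tracked human CYP2C9 (10nM) converting deoxyluciferin (100uM, at KM) in 25mM KPO4 during 60 min at 37C with regenerated NADPH. Values normalized to 57uM sulphaphenazole as complete inhibition.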

Experiment [11] in a line: qHTS assay for small molecule antagonists of peroxisome proliferator-activated receptor delta signaling (AID 588535; active means well fitted inhibition curve with a large enough effect in the signal ratio, with a control signal flat, not every such curve was filed as active; the % refers to the signal ratio;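 on max response: cells co-treated with a PPAR-delta agonist as stimulator during compound exposure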). To be noted: HEK293T PPARd-UAS-bla, beta-lactamase FRET ratio, 18 h; 460 nm channel. A digest of the protocol:
(§1)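 GeneBLAzer PPAR-delta-UAS-bla HEK293T cells in medium with 2% charcoal/dextran FBS were preincubated 5 hrs at 37 C, then given compounds, incubated 18 hrs at 37 C, and read by CCF4 beta-lactamase fluorescence; IC50 from Hill fits.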

Experiment [12] concerns the target Peroxisome proliferator-activated receptor delta (Homo sapiens) (UniProt Q03181). The description is as above. Put shortly: as §1
Experiment [13] concerns the target Peroxisome proliferator-activated receptor gamma (Homo sapiens) (UniProt P37231). Briefly: qHTS assay for small molecule agonists of peroxisome proliferator-activated receptor gamma signaling (AID 588536; active means well fitted curve in the direction sought with a large enough effect in the signal ratio, with a control signal flat, not every such curve was filed as active; the % refers to the signal ratio;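 further: 0% = DMSO basal wells and 100% = rosiglitazone at 2 µM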). Put shortly: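 GeneBLAzer PPAR-gamma-UAS-bla HEK293 cells in 1% charcoal/dextran-treated FBS medium were treated 16 h at 37 C with compounds. Beta-lactamase activity was read by CCF4 ratio (460/530 nm). Response was normalized to 2 uM rosiglitazone (100%) and DMSO, then Hill-fitted for EC50 and efficacy.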

The target in experiment [14] is Vitamin D3 receptor (Homo sapiens) (UniProt P11473). As to the kind of experiment: qHTS assay for small molecule antagonists of vitamin D receptor signaling (AID 588541; calls by dose curve;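 further: receptor activated by calcitriol during compound treatment; series mostly up to about 77 µM; on the % scale 0 is the no-effect control and ±100 the full control effect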). A digest of the protocol: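 VDR-UAS-bla HEK293T cells (2000/well, 2% charcoal-stripped FBS) were treated with titrated compounds plus 1-alpha,25-dihydroxyvitamin D3 (50 nM or 3 nM final) for 16 h at 37 C. CCF4 beta-lactamase fluorescence was read; Hill fits gave IC50.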

The nature of experiment [15]: qHTS assay for small molecule agonists of retinoid X receptor alpha signaling (AID 588544; calls by dose curve). To be noted: HEK293T RXRa-UAS-bla, beta-lactamase reporter, 18 h; 530 nm emission.
Experiment [16] has as its target Retinoic acid receptor RXR-alpha (Homo sapiens) (UniProt P19793). The experiment is described as above.
The target in experiment [17] is Thyroid hormone receptor beta (Homo sapiens) (UniProt P10828). Briefly: qHTS assay for small molecule agonists of thyroid hormone receptor beta signaling (AID 588545; calls by dose curve). Put shortly:
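Cells (2500/well) were seeded, incubated 4 hrs at 37 C, dosed with a compound series, incubated 18 hrs, loaded with CCF4 dye for 2 hrs at RT, then read for fluorescence. Data were scaled between DMSO (0%) and 10 nM T3 (100%).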

For experiment [18], the target named is Retinoic acid receptor RXR-alpha (Homo sapiens) (UniProt P19793). As to the kind of experiment: qHTS assay for small molecule antagonists of retinoid X receptor alpha signaling (AID 588546; active means well fitted inhibition curve with a large enough effect in the signal ratio, with a control signal flat, not every such curve was filed as active; the % refers to the signal ratio;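 further: cells stimulated with 9-cis-retinoic acid as agonist; on the % scale 0 is the no-effect control and ±100 the full control effect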). To be noted: HEK293T RXRa-UAS-bla, beta-lactamase ratio, antagonist mode. A digest of the protocol:
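Beta-lactamase reporter inhibition, read as CCF4 fluorescence ratio (ex 405, em 460/530 nm) after 2 h at RT. HEK293T UAS-bla cells, 2500/well, were stimulated with 9-cis-RA at 500 or 100 nM final alongside test compound for 18 h at 37 C.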

Experiment [19] deals with Peroxisome proliferator-activated receptor alpha (Homo sapiens) (UniProt Q07869). As to the kind of experiment: qHTS assay for small molecule agonists of the peroxisome proliferator-activated receptor alpha (PPARalpha) signaling pathway (AID 651778). Further: % of control where 0% means no effect. To be noted: PathHunter PPARalpha complementation, chemiluminescence, 6 h; stronger effect = higher value. Put shortly: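 Cells plated at 2,000/well and held overnight at 37 C, 5% CO2, then compound added by pin tool for 6 hr; after PathHunter detection reagent and 60 min at room temperature, chemiluminescence from enzyme complementation was read.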

A short description of experiment [20]: qHTS assay for cell viability of HEK293 cells (AID 743288). Further: on the % scale 0 is the no-effect control and ±100 the full control effect; nearly all actives have a fitted effect of over 50% in size. To be noted: ATP luminescence (CellTiter-Glo), 18 h; max response: stronger effect = lower value. A digest of the protocol: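 Parental HEK293 cells were seeded at 2,000 cells/well, rested at least 5 h at 37 C, then exposed to compounds in DMSO for 18 h at 37 C. Viability was read as ATP-dependent luciferase luminescence after 30 min at room temperature.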

The structures appear in SMILES notation. Inconclusive results are not listed. The source made the active and inactive calls. Unless noted, the call rests on the fitted dose curve; in most records, active means well fitted curve in the direction sought with a large enough effect; inconclusive means small, poorly fitted or top-dose-only effect, or another doubt; inactive means no such curve, though single readings can be large; an effect the other way counts as inactive or inconclusive.

Sequence of Pyruvate kinase (Leishmania mexicana) (Q27686 2-499 E452W): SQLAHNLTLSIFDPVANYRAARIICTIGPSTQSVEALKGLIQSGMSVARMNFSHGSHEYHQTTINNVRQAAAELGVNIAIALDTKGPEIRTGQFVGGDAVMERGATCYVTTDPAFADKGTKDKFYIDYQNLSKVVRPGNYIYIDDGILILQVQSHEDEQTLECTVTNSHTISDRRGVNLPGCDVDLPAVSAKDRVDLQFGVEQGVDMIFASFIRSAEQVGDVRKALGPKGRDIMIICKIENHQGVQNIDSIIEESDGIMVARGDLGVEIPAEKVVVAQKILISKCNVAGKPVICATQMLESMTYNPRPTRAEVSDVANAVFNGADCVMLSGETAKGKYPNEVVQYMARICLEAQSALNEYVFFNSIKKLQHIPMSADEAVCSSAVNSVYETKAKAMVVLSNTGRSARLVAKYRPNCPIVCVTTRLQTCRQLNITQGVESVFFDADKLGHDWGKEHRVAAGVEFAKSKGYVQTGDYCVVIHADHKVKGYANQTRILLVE
Sequence of ATP-dependent 6-phosphofructokinase (Trypanosoma brucei brucei) (O15648 whole entry, looked up): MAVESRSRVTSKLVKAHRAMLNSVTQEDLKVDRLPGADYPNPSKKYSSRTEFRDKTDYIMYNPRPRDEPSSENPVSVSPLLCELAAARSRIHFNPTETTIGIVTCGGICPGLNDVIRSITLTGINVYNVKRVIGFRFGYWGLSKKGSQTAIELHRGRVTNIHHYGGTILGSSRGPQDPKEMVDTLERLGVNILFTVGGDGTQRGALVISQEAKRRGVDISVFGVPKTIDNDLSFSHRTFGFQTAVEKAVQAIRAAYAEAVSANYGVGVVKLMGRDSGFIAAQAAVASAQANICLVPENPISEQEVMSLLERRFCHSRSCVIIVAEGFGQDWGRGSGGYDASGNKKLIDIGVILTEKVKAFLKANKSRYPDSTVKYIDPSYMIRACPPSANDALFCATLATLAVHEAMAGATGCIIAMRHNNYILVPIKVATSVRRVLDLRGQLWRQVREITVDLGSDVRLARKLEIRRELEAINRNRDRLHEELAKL
Sequence of Guanine nucleotide-binding protein G(i) subunit alpha-1 (Homo sapiens) (P63096 whole entry, looked up): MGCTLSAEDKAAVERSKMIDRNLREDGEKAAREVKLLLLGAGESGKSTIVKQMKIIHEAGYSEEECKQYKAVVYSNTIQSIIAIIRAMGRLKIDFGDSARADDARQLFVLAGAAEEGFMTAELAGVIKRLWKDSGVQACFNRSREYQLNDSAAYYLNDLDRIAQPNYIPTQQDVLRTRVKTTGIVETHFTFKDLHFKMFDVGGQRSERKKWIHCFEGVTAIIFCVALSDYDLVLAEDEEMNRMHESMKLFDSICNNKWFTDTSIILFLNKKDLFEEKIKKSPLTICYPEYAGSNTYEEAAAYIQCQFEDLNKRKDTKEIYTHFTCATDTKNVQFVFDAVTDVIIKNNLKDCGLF
Sequence of Pyruvate kinase PKM (Homo sapiens) (P14618 whole entry, looked up): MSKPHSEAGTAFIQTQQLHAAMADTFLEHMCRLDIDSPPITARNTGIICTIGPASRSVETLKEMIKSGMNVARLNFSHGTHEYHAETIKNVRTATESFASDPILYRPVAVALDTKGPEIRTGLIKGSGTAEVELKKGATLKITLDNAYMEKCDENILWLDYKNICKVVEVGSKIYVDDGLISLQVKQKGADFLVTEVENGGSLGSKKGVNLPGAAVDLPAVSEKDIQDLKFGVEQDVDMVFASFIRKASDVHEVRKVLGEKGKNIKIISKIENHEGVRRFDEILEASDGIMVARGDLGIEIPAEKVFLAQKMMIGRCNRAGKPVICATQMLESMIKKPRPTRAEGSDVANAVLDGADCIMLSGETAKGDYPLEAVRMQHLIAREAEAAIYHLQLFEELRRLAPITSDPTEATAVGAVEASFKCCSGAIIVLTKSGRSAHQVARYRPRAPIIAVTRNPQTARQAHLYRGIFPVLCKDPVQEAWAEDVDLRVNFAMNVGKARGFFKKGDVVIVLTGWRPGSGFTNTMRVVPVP
Sequence of Alpha-galactosidase (Coffea arabica) (Q42656 whole entry, looked up): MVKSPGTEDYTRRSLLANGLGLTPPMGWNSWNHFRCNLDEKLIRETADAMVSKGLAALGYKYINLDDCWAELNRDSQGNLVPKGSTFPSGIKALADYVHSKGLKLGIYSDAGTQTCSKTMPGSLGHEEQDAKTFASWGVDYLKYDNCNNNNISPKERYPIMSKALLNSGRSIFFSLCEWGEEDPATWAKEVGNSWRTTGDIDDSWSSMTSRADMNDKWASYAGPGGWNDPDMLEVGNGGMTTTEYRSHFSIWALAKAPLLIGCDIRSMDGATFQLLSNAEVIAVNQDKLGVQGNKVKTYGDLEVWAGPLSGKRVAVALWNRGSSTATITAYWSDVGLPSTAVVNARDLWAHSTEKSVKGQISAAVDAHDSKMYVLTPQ
Sequence of Alpha-galactosidase A (Homo sapiens) (P06280 whole entry, looked up): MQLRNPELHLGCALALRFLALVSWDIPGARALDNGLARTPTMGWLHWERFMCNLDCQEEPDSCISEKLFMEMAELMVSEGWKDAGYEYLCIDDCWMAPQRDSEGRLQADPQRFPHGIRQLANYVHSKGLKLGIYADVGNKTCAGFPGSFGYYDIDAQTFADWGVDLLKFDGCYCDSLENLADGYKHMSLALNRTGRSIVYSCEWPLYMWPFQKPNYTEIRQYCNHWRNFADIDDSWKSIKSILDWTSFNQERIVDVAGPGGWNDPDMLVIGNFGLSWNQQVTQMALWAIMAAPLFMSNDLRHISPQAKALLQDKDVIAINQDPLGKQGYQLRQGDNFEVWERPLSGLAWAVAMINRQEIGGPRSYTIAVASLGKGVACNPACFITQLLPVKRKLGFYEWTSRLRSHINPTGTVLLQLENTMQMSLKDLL
Sequence of Cytochrome P450 2C9 (Homo sapiens) (P11712 whole entry, looked up): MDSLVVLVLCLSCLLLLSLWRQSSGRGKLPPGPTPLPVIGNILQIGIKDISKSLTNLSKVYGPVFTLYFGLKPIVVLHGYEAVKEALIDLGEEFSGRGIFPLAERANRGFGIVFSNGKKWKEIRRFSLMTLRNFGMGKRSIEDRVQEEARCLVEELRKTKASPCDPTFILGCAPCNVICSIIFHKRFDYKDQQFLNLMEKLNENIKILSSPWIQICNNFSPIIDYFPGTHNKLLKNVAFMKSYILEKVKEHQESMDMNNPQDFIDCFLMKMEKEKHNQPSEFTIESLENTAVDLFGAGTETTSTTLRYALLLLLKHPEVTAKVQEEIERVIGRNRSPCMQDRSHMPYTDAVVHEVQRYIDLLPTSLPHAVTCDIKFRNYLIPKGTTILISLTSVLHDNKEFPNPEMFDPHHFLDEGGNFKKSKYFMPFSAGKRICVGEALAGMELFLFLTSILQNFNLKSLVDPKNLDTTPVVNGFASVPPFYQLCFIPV
Sequence of Retinoic acid receptor RXR-alpha (Homo sapiens) (P19793 whole entry, looked up): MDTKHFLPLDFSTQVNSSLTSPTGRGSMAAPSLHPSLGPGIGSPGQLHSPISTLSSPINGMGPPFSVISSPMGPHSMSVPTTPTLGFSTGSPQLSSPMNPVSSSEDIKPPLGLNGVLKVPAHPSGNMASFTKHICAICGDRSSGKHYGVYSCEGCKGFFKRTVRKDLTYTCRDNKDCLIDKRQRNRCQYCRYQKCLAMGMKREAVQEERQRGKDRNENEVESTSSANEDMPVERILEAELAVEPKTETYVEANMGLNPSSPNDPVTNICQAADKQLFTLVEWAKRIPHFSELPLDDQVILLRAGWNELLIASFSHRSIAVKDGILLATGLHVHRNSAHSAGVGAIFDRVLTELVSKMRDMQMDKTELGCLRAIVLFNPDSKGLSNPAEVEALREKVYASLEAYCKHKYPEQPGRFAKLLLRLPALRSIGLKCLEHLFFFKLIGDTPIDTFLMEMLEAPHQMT
Sequence of Peroxisome proliferator-activated receptor delta (Homo sapiens) (Q03181 whole entry, looked up): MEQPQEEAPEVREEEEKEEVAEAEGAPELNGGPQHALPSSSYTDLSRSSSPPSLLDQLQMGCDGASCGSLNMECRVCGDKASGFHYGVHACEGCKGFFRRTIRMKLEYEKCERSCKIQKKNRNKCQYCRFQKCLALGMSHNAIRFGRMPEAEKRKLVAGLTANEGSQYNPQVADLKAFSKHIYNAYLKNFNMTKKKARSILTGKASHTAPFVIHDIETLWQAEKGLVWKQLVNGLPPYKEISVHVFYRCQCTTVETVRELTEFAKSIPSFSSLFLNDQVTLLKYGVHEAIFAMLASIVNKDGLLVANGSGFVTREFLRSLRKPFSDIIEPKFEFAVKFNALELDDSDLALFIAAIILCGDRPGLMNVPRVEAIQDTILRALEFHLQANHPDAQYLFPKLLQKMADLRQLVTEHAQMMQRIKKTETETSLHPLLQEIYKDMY
Sequence of Vitamin D3 receptor (Homo sapiens) (P11473 whole entry, looked up): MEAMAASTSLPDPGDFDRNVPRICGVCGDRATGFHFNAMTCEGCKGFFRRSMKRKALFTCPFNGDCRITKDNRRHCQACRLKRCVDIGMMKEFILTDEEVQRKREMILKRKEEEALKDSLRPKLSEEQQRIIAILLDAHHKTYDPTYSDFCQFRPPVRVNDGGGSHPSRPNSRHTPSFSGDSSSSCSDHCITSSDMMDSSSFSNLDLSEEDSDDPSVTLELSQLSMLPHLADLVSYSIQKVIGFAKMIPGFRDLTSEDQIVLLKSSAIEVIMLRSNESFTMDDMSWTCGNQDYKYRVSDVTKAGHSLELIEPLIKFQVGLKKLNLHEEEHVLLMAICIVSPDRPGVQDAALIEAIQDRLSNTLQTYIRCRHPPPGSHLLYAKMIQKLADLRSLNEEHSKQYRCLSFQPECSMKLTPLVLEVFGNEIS
Sequence of Peroxisome proliferator-activated receptor alpha (Homo sapiens) (Q07869 whole entry, looked up): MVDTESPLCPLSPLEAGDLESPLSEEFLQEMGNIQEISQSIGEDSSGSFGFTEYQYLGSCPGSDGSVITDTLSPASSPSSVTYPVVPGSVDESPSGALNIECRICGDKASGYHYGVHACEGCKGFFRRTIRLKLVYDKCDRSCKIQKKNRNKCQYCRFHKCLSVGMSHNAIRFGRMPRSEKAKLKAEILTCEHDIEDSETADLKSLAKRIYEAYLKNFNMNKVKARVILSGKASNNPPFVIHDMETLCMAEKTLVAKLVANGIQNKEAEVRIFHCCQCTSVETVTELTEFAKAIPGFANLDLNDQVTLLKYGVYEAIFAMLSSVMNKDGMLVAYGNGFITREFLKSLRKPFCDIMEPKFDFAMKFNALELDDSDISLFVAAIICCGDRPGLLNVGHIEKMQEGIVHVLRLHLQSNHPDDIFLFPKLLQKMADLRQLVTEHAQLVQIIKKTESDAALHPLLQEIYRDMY

For the compound `C#CCN(C)[C@@H](C)Cc1ccccc1`, the outcome in experiment [1], in experiment [2], in experiment [4], in experiment [5], in experiment [6] and in [7] was inactive. In experiment [8], the compound was classed as inactive. Moreover, the Potency entry in experiment [3] is “inactive”.
Consider `CN(C)C(=O)Oc1cc(OC(=O)N(C)C)cc([C@@H](O)CNC(C)(C)C)c1`, for which, in [9], the Potency result was “inactive”.
Take `NC[C@H](O)c1ccc(O)cc1`: the outcome in experiment [1], in [2], in experiment [4], in experiment [5], in experiment [6] and in [7] was inactive. Moreover, the call in experiment [8] was inactive. Also, the Potency entry in experiment [3] was “inactive”.
On to `CNC[C@H](O)c1ccc(O)cc1`, for which the Potency result in [9] was “inactive”.
On the same count and under the same terms, then `CC[C@@H]1[C@@H]2C[C@H]3[C@H]4N(C)c5ccccc5[C@@]45C[C@@H]([C@@H]2[C@@H]5O)N3[C@H]1O`, with “inactive”.
Still for that read-out and setting: to `C[C@H]1CN(C2CCC(C#N)(c3ccc(F)cc3)CC2)CC[C@@]1(C(=O)O)c1ccccc1` (some centres undefined) belongs “inactive”.
Consider `CCC[C@@](C)(COC(N)=O)COC(=O)NC(C)C`, for which, in experiment [10], the Potency result is “inactive”.
Consider `C[N+]1(C)[C@@H]2CC[C@H]1CC(OC(=O)[C@@H](CO)c1ccccc1)C2` (some centres undefined), for which the compound was called inactive in [1], in [2], in experiment [4], in experiment [5], in [6] and in [7]. Also, the call in experiment [8] was inactive. In addition, the Potency result in experiment [3] and in experiment [9] was “inactive” in each case.
With `CC(C)N(CC[C@@](C(N)=O)(c1ccccc1)c1ccccn1)C(C)C`, the call in experiment [1], in experiment [2], in experiment [4], in experiment [5], in [6] and in [7] was inactive. In addition, the result in experiment [8] was inactive. For the same compound, the Potency entry in [3] was “inactive”.
Regarding `CN1Cc2c(ccc3c2OCO3)[C@@H]2[C@@H](O)Cc3cc4c(cc3[C@@H]21)OCO4`, the Potency entry in [10] was “inactive”.
In the case of `C[C@]12CC[C@H](O)C[C@@H]1CC[C@H]1[C@H]2CC[C@]2(C)C(=O)CC[C@@H]12`, the compound was called inactive in [1], in experiment [2], in experiment [4], in [5], in experiment [6] and in experiment [7]. The call in experiment [8] was inactive. Moreover, the Potency result in experiment [3] is “inactive”.
Take `CC[C@@]1(c2ccc(N)cc2)CCC(=O)NC1=O`: the outcome in experiment [1], in experiment [2], in [4], in experiment [5], in experiment [6] and in [7] was inactive. In addition, the compound was called inactive in experiment [8]. The Potency result in experiment [3] was “inactive”.
`CN1CC[C@]2(C)c3cc(O)ccc3N(C)[C@@H]12`: the call in experiment [1], in experiment [4], in [5], in experiment [6], in [7] and in [8] was inactive. In [10], the Potency is 25.1 µM (active). Also, the Potency entry in experiment [3] is “inactive”.
As for `COc1ccc(OC)c([C@H](O)[C@H](C)N)c1`, the compound was classed as inactive in [1], in experiment [2], in [4], in experiment [5], in experiment [6] and in experiment [7]. Moreover, the compound was classed as inactive in [8]. Also, the Potency entry in experiment [3] was “inactive”.
On to `CC(C)c1c(CN(C)[C@@H](C)Cc2ccccc2)n(C)n(-c2ccccc2)c1=O`, for which the Potency in experiment [10] was 7.94 µM (active). Besides, the Potency entry in experiment [9] was “inactive”.
For the compound `CC(C)[C@@]1(NC(=O)[C@@H]2C[C@H]3c4cccc5[nH]cc(c45)C[C@@H]3N(C)C2)O[C@]2(O)[C@H]3CCCN3C(=O)[C@H](Cc3ccccc3)N2C1=O`, the Potency in experiment [10] is 2.51 µM (active).
Take `CNC(=O)N(C)c1nnc(C(C)(C)C)s1`: the max response was 22% in experiment [11]; -5.03% in [15]; -28.5% (inactive) in experiment [18]; -3.93% (inactive) in [19]; -3.03% (inactive) in [20]. The Potency entry in experiment [12] and in experiment [16] was “inactive” in each case. Further, the result in [13], in experiment [14] and in experiment [17] was inactive.
